Data on 20 compounds can be found in PubChem BioAssay (EPA / NIEHS).

Several values for one entry are separate records, joined by “and”; a condition that tells them apart may be missing. Identical values can stand only once. The source holds several records for some structures; these can differ, active in one and inactive in another. Activity calls are given as the source filed them. How the source made its calls: active means hit-call score of the fitted dose curve at least 0.9, where 1 is the maximum; inactive means score below 0.9.

Read-out in assay [1]: Human Leukocyte Antigen - DR isotype (HLADR), HLA-DRA (gene 3122)
The assay can be described thus: BSK_BE3C_HLADR: BioMAP Diversity Plus: BE3C Assay for Human Leukocyte Antigen - DR isotype (HLADR) Biomarker Activity (AID 2283032). Particulars: primary human bronchial epithelial cells; actives raise or lower the signal. An outline of the steps:
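Human primary bronchial epithelial cells in the BE3C system were exposed to chemicals for 24 h, after which HLA-DR levels were quantified by ELISA. Activity was fitted bidirectionally, gain or loss of signal, against DMSO as negative control and baseline.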

Read-out in assay [2]: Vascular cell adhesion molecule 1 (VCAM1), VCAM1 (gene 7412)
Put plainly: BSK_4H_VCAM1: BioMAP Diversity Plus: 4H Assay for Vascular cell adhesion molecule 1 (VCAM1) Biomarker Activity (AID 2283033).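 On outcome: cell-surface VCAM-1 protein measured by ELISA.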 Particulars: primary human endothelial cells (HUVEC); actives raise or lower the signal. An outline of the steps: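 Primary human umbilical vein endothelial cells were exposed to chemicals for 24 h, after which VCAM-1 was quantified by ELISA. Responses were fitted bidirectionally against DMSO as negative control and activity baseline.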

Read-out in assay [3]: Interferon-gamma inducible Protein 10 (IP10), CXCL10 (gene 3627)
The assay can be described thus: BSK_BE3C_IP10: BioMAP Diversity Plus: BE3C Assay for Interferon-gamma inducible Protein 10 (IP10) Biomarker Activity (AID 2283034). The conditions noted are these: primary human bronchial epithelial cells; actives raise or lower the signal. Summed up: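 Human primary bronchial epithelial cells were exposed to chemicals for 24 hours, after which IP-10 levels were measured by ELISA. Data were fitted bidirectionally against DMSO, which served as the negative control and activity baseline.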

Read-out in assay [4]: Monokine induced gamma interferon (MIG), CXCL9 (gene 4283)
Put plainly: BSK_BE3C_MIG: BioMAP Diversity Plus: BE3C Assay for Monokine induced gamma interferon (MIG) Biomarker Activity (AID 2283035).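 On outcome: MIG protein measured by ELISA in BE3C cultures after 24 h of dosing.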 Particulars: primary human bronchial epithelial cells; actives raise or lower the signal. An outline of the steps:
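MIG level was determined by ELISA after 24 h chemical treatment of primary human bronchial epithelial cells. Values were fitted bidirectionally with DMSO as the negative control and activity baseline.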

Read-out in assay [5]: Transforming growth factor beta 1 (TGFb1), TGFB1 (gene 7040)
The assay can be described thus: BSK_BE3C_TGFb1: BioMAP Diversity Plus: BE3C Assay for Transforming growth factor beta 1 (TGFb1) Biomarker Activity (AID 2283036). The conditions noted are these: primary human bronchial epithelial cells; actives raise or lower the signal. An outline of the steps:
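Human primary bronchial epithelial cells (BE3C system) were dosed with chemical and TGF-b1 levels measured by ELISA at 24 h. Activity was fitted bidirectionally relative to DMSO negative control as baseline.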

Read-out in assay [6]: Plasminogen activator inhibitor-1 (PAI1), SERPINE1 (gene 5054)
The assay can be described thus: BSK_BE3C_PAI1: BioMAP Diversity Plus: BE3C Assay for Plasminogen activator inhibitor-1 (PAI1) Biomarker Activity (AID 2283037). Particulars: primary human bronchial epithelial cells; actives raise or lower the signal. Summed up: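 Human primary bronchial epithelial cells were exposed to chemical for 24 h, then PAI-1 was quantified by ELISA. Activity was fitted bidirectionally relative to the DMSO negative control baseline.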

Read-out in assay [7]: urokinase plasminogen activator (uPA), PLAU (gene 5328)
Put plainly: BSK_BE3C_uPA: BioMAP Diversity Plus: BE3C Assay for urokinase plasminogen activator (uPA) Biomarker Activity (AID 2283038).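 On outcome: uPA protein level quantified by ELISA in cell cultures; uPA read one day after compound addition.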 The conditions noted are these: primary human bronchial epithelial cells; actives raise or lower the signal. Summed up:
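Human primary bronchial epithelial cells were exposed to chemical for 24 h, then uPA levels were measured by ELISA. Responses were fitted bidirectionally against DMSO as negative control and baseline. Parallel SRB staining of total protein gauged overt cytotoxicity.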

Read-out in assay [8]: Urokinase-type plasminogen activator receptor (uPAR), PLAUR (gene 5329)
The assay can be described thus: BSK_BE3C_uPAR: BioMAP Diversity Plus: BE3C Assay for Urokinase-type plasminogen activator receptor (uPAR) Biomarker Activity (AID 2283039).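 On outcome: cells exposed to compound for one day before measurement.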 The conditions noted are these: primary human bronchial epithelial cells; actives raise or lower the signal. Summed up: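 Primary human bronchial epithelial cells were dosed with chemical and harvested 24 h later; uPAR was quantified by ELISA. Activity was fitted bidirectionally against DMSO as negative control and baseline.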

Read-out in assay [9]: Interleukin-6 (IL6), IL6 (gene 3569)
Put plainly: BSK_CASM3C_IL6: BioMAP Diversity Plus: CASM3C Assay for Interleukin-6 (IL6) Biomarker Activity for (AID 2283040). Particulars: primary human coronary artery smooth muscle cells; actives raise or lower the signal.

Read-out in assay [10]: Tissue plasminogen activator (tPA), PLAT (gene 5327)
The assay can be described thus: BSK_BE3C_tPA: BioMAP Diversity Plus: BE3C Assay for Tissue plasminogen activator (tPA) Biomarker Activity (AID 2283041).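 On outcome: tPA level quantified by ELISA one day after compound addition.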 Particulars: primary human bronchial epithelial cells; actives raise or lower the signal. Summed up:
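Human primary bronchial epithelial cells were dosed with chemical and tPA biomarker levels measured by ELISA 24 hours later. Activity was fitted bidirectionally against DMSO as negative control and baseline.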

Broadly, the AC50 is the concentration giving half of the maximal activity seen.

On to `CCN(Cc1c(F)cccc1Cl)c1c([N+](=O)[O-])cc(C(F)(F)F)cc1[N+](=O)[O-]`, for which the outcome in assay [1], in [3], in assay [4], in assay [5], in [6] and in assay [7] was inactive. Also, the outcome in [8], in [9] and in [10] was inactive. In addition, in assay [2], the AC50 is 4.57 µM (active).
Take `CC(C)(C)[C@@H](O)[C@@H](Cc1ccc(Cl)cc1)n1cncn1`: the outcome in assay [1], in assay [2], in assay [3], in assay [4], in assay [5] and in assay [6] was inactive. The outcome in assay [8], in assay [9] and in [10] was inactive.
As to `CCCCCOC(=O)COc1cc(N2C(=O)C3=C(CCCC3)C2=O)c(F)cc1Cl`, the outcome in [1], in assay [2], in [3], in assay [4], in assay [5] and in assay [6] was inactive. In addition, the outcome in [7], in [8], in [9] and in [10] was inactive.
As to `O=C(O)c1ccccc1`, the outcome in [1], in [2], in [3], in [4], in assay [5] and in assay [6] was inactive. Moreover, the outcome in assay [7], in assay [8], in assay [9] and in assay [10] was inactive.
Turning to `CCCCC(CC)COC(=O)c1ccccc1C(=O)O` (centres undefined), the outcome in assay [1], in assay [2], in [3], in assay [4], in [6] and in [8] was inactive. For the same compound, the result in assay [9] and in assay [10] was inactive. Moreover, the AC50 in assay [5] is 5.04 µM (active).
As for `CCOC(=O)C(C)Oc1ccc(Oc2nc3ccc(Cl)cc3o2)cc1` (centres undefined), the AC50 in assay [1] was 20 µM (active); in [6], 33.5 µM (active); in assay [7] it was 24.3 µM (active). Also, the result in [2], in [3], in assay [4], in assay [5], in assay [8] and in [9] was inactive. Besides, the outcome in [10] was inactive.
For `COc1nc(C)nc(NC(=O)NS(=O)(=O)c2ccccc2OCCCl)n1`, the result in assay [1], in assay [2], in assay [3], in [4], in assay [5] and in assay [6] was inactive. Besides, the result in assay [8], in assay [9] and in assay [10] was inactive.
With `S=C(S)NCCNC(=S)S.[Mn+2].[S-]C([S-])=NCCN=C([S-])[S-].[Zn+2]`, the half-maximal activity concentration (AC50) in assay [1] was 8.2 µM (active) and 10 µM (active); in assay [2], 10 µM (active); in assay [3], 15.2 µM (active). The outcome in [1], in [2], in [3], in assay [4], in [5] and in assay [6] was inactive. The result in assay [8], in assay [9] and in [10] was inactive.
With `CCOC(=O)[C@H](C)Oc1ccc(Oc2nc3ccc(Cl)cc3o2)cc1`, the outcome in assay [1], in assay [2], in assay [3], in assay [4], in [5] and in [8] was inactive. Besides, the result in assay [9] and in assay [10] was inactive. Further, the AC50 in assay [6] is 3.97 µM (active).
Consider `C=CCOC(Cn1ccnc1)c1ccc(Cl)cc1Cl` (centres undefined), for which the result in [1], in [2], in [3], in assay [4], in [5] and in assay [6] was inactive. The outcome in assay [7], in [8], in [9] and in [10] was inactive.
In the case of `CCCCCCC(C)OC(=O)COc1nc(F)c(Cl)c(N)c1Cl` (centres undefined), the outcome in assay [1], in assay [3], in [4], in assay [5], in assay [6] and in assay [7] was inactive. Besides, the outcome in [8], in assay [9] and in assay [10] was inactive. Moreover, the AC50 in assay [2] was 39 µM (active).
Regarding `N[C@@H](Cc1cc(I)c(Oc2ccc(O)c(I)c2)c(I)c1)C(=O)O`, the outcome in assay [1], in assay [2], in assay [4], in assay [5], in assay [8] and in [9] was inactive. Moreover, the AC50 in assay [3] is 21.3 µM (active); in [6] it was 18.8 µM (active); in [10], 16 µM (active).
For `Cc1nn(C)c(Oc2ccccc2)c1C=NOCc1ccc(C(=O)OC(C)(C)C)cc1`, the AC50 in assay [1] is 0.814 µM (active); in [3] it was 11.7 µM (active); in assay [6] it was 7.02 µM (active). For the same compound, the result in assay [2], in [4], in assay [5], in assay [8], in assay [9] and in assay [10] was inactive.
In the case of `O=C(c1ccccc1)C1CCCCC1`, the result in [1], in [2], in assay [3], in assay [4], in assay [5] and in [6] was inactive. The outcome in [8] and in [9] was inactive. Further, the AC50 in assay [10] is 33.3 µM (active).
As for `COC(=O)c1cccc(C)c1S(=O)(=O)NC(=O)Nc1nc(OCC(F)(F)F)nc(N(C)C)n1`, the result in assay [1], in assay [2], in assay [3], in assay [4], in assay [5] and in assay [6] was inactive. The outcome in assay [8], in [9] and in assay [10] was inactive.
For the compound `COCCO`, the result in [1], in assay [2], in [3], in assay [4], in [5] and in assay [6] was inactive. Also, the result in [8], in assay [9] and in assay [10] was inactive.
As for `CCC(O)=C1C(=O)CC(C(=O)O)CC1=O` (centres undefined), the outcome in [1], in [2], in [3], in assay [4], in [5] and in [6] was inactive. Further, the result in [8], in assay [9] and in assay [10] was inactive.
On to `CC(C)CCCCCCc1ccc(O)cc1`, for which the AC50 in assay [1] is 26.2 µM (active); in assay [2], 7.96 µM (active); in assay [3] it was 14.7 µM (active); in assay [4] it was 33.4 µM (active); in assay [5], 26.2 µM (active); in [6], 31 µM (active). For the same compound, the AC50 in [8] was 33.3 µM (active); in [9], 36.9 µM (active); in [10], 14.5 µM (active).
For the compound `CCOC(=O)c1ccc(O)cc1`, the result in assay [1], in assay [2], in assay [3], in [4], in assay [5] and in [6] was inactive. Besides, the result in [8], in [9] and in assay [10] was inactive.
On to `O=C(Nc1ccc([N+](=O)[O-])cc1Cl)c1cc(Cl)ccc1O`, for which the concentration at half-maximal activity (AC50) is 0.148 µM (active) in [1]; 0.412 µM (active) in assay [2]; 0.302 µM (active) in assay [3]; 0.148 µM (active) in assay [4]; 0.148 µM (active) in assay [8]; 0.308 µM (active) in assay [9]. In addition, the result in [5], in assay [6] and in assay [10] was inactive.
